# Experimental data published in the OligoGym collection.
# Molecular target: RHOJ
# Assay: pooled miR-30 sensor sort-seq; sequence = guide strand
# Settings: shRNA
# Note: reference of the scale not given here.
row,Sequence,sensor-assay potency score (higher = more potent)
1,TAGCACTGTGCTCCGATCGCTT,-0.602
2,TTCTCTTTCATATACAGCAAAC,-1.56
3,TTCTTCTCGTCGTTGCCCCTGC,-0.309
4,TTTGAGACCTTTCTGAGTCAGA,-0.62
5,TTGACTTTGTTTTTGATGCGAT,-0.0639
6,AACATCTTCTTCTCGTCGTTGC,0.438
7,TCAACATCTTCTTCTCGTCGTT,0.0564
8,TTTCTCTTTCATATACAGCAAA,-0.918
9,TTGGCTGCCATTCTCATCCCTG,-0.433
10,TTCTGAGTCAGAGCTGAACATT,-1.66
11,ATAGTGGTCAAACACAGTGGGC,-0.911
12,TTCAACATCTTCTTCTCGTCGT,0.937

# Molecular target: RIC8A
# Assay: as above
# Settings: shRNA
row,Sequence,sensor-assay potency score (higher = more potent)
1,TTCACTCCCATGAACTCCGTGG,0.138
2,AACATCCAGACACTTGAGGGGC,-0.627
3,TTCTAGCACAAGAAGACCGTTG,0.199
4,TTGGGCATCATCAAACGTGAAG,-0.89
5,AAGAACTGGACATCGTGGGGGA,0.415
6,TACACTCTCCTTCAGCCTGTGT,-1.16
7,TTTGAGGATCTCCATGGCCCGC,-1.76
8,TGGGCCTTCAGGAACTTCCTGG,-0.964
9,TAGTCTCGCACATGGCATCCTG,-1.08
10,TACAACATCCATGTCTGCGGAC,-0.737
11,TTGTTCCGCAGCATCTCCCCAA,-0.652
12,TTTCAGCTCCTGAAACAGCTGC,-0.481
